From PubChem BioAssay AID1117319 (Southern Research Institute, 2015)
The campaign covered roughly 260,000 compounds. About 1,500 (0.58%) were called active. Roughly 5% stayed inconclusive and do not appear here.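 The calls were made as follows: active = inhibition above a set limit at one or more doses, reproduced on every date tested; inconclusive = results disagree between test dates, or hit never tested in dose response; inactive = the rest.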 These entries were drawn from the full list. Results with a measured potency or affinity are listed apart.

Each compound was assayed against Virion infectivity factor (Human immunodeficiency virus type 1 group M subtype B (isolate BH10)) + Virion infectivity factor (Human immunodeficiency virus type 1 group M subtype B (isolate BRU/LAI)) + Virion infectivity factor (Human immunodeficiency virus type 1 group M subtype B (isolate PCV12)) + Virion infectivity factor (Human immunodeficiency virus type 1 group M subtype B (isolate HXB2)) + DNA dC->dU-editing enzyme APOBEC-3G (Homo sapiens) (UniProt P69720+P69721+P69722+P69723+Q9HC16) (assay: HIV-1 Vif–A3G interaction blockers – biochemical, TR-FRET, GST-Vif 1-94, biotin-A3G peptide, dose response retest, primary screen (AID 1117319;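 also: Vif residues 1-94 fused to GST binding biotinylated APOBEC3G peptide 110-148; 0% = full assay without inhibitor and 100% = GST in place of GST-Vif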)). Details: TR-FRET GST-Vif / biotin-A3G peptide binding; hits give high values.

inhibition, inactive:
COCCn1nnnc1C(c1cc2cc(C)ccc2[nH]c1=O)N1CCc2ccccc21 (stereo unspecified) 17%
Cc1cc(NC(=O)CSc2nnc(Cc3cccn3C)n2CCc2ccccc2)no1 24.2%
CC1(C)Cc2cccc(OCC(=O)OCc3nnc(-c4ccccc4)o3)c2O1 -2.78%
CC(/C=N/NC(=O)Cc1cccs1)=C\c1ccco1 12.2%
C/C(=N\NC(=O)Cc1cccn1C)c1ccco1 20.2%
CC(=O)Nc1ccc2c(c1)nc(C)n2-c1ccccc1 -9.18%
O=C1C[C@@H](c2ccc(O)cc2)Oc2cc(O)cc(O)c21 2.93%
O=C1CC(c2ccc(O)cc2)Oc2cc(O)cc(O)c21 (stereo unspecified) 10.3%
Cc1n[nH]c(C)c1S(=O)(=O)N(C)Cc1ccco1 0%
Cc1noc(C)c1COc1ccc(C(=O)OCC(=O)N2CC(=O)Nc3ccccc32)cc1 2.4%
CCC(=O)c1ccc(OCC(=O)OCC(=O)N2c3ccccc3NC(=O)C2(C)C)cc1 0.69%
CS(=O)(=O)N(CC(=O)N1CCCCCC1)c1ccc2c(c1)OCCO2 0.11%
CCC(=O)Nc1nc2ccc([N+](=O)[O-])cc2s1 1.71%
COc1ccc(C)cc1NC(=O)NCc1ccc(F)cc1 7.92%
COc1ccc(OC)c(NC(=O)NCc2cccnc2)c1 -1.39%
O=C(CCNC(=O)c1ccc(Cl)cc1)NCc1ccccc1Cl -1.5%
COc1cccc(-c2c3c([nH]c(=O)c2C#N)CCc2cc(OC)ccc2-3)c1 -2.14%
CCCCN1CC(COCc2ccccc2)Oc2cc(Br)ccc2S1(=O)=O (stereo unspecified) -3.27%
CCC(C(=O)OCC(=O)Nc1ccc(C(N)=O)cc1)c1ccccc1 (stereo unspecified) -11.4%
CCC(C(=O)OCC(=O)Nc1ccc(F)cc1)c1ccccc1 (stereo unspecified) 11.7%
CCSc1nnc(NC(=O)[C@@H](NC(=O)c2ccccc2F)C(C)C)s1 -8.51%
Cc1cc(Cl)c2c(c1)[C@]1(C(=O)N2)[C@@H]2C(=O)N(Cc3ccccc3)C(=O)[C@@H]2[C@@H]2CCCN21 28.3%
Cc1c(Cl)ccc2c1NC(=O)[C@]21[C@@H]2C(=O)N(Cc3ccccc3)C(=O)[C@@H]2[C@@H]2CCCN21 2.38%
O=C(Cc1n[nH]c(=O)c2ccccc12)OCC(=O)c1ccc(F)c(F)c1 -13.4%
Cc1cc(NC(=O)Nc2ccc(F)cc2F)n(C)n1 -0.16%
C#CCN(C[C@H]1[C@H](OC(=O)Nc2c(C)noc2C)[C@H](OC(=O)Nc2c(C)noc2C)C[C@@H](C(=O)OC)[C@H]1C(=O)OC)S(=O)(=O)c1ccc(C)cc1 1.23%
